The source made the active and inactive calls. Rule for the calls: active = hit-call score of the fitted dose curve at least 0.9, where 1 is the maximum; inactive = score below 0.9.

This is an account of results in PubChem BioAssay (EPA / NIEHS).

Test [1] in a line: ATG_CRE_CIS: Attagene CIS-FACTORIAL HepG2 Assay for human cAMP Responsive Element (CRE) binding protein 3 (AID 2282926). The following applies: HepG2 CRE cis-reporter, Attagene multiplexed mRNA; actives raise or lower the signal. Put shortly: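 Liver-derived HepG2, transfected with a CRE-containing reporter panel, exposed 24 h; transcript levels sized and quantified by capillary electrophoresis of labelled amplicons; signal changes either way referenced to vehicle.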

Test [2] has as its target CCAAT/enhancer-binding protein beta (Homo sapiens) (UniProt P17676). In words: ATG_C_EBP_CIS: Attagene CIS-FACTORIAL HepG2 Assay for human CCAAT/Enhancer Binding Protein (C/EBP) beta (AID 2282927). Conditions: HepG2 Attagene cis-factorial transcription factor reporter; actives raise or lower the signal. Put shortly:
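Changes in reporter mRNA, rather than exogenous chimeric receptor activity, reflect native C/EBP signalling in transfected HepG2 cells dosed for 24 h; transcripts are detected by RT-PCR and capillary electrophoresis.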

Test [3] in a line: ATG_CMV_CIS: Attagene CIS-FACTORIAL HepG2 Assay for human CMV (Internal Marker) (AID 2282928).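 Note: endpoint acts as a background internal control marker rather than a target.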 Conditions: HepG2 CMV promoter reporter, transcription factor profiling; actives raise or lower the signal. The method, boiled down: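 Readout: fluorescent reporter cDNA fragments separated by capillary electrophoresis after RT-PCR and HpaI cut. Cells: HepG2 carrying transfected cis-promoter reporter constructs, dosed 24 h. Endpoint serves as background internal-marker control, fit bidirectionally versus DMSO.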

Test [4] can be described thus: ATG_DR4_LXR_CIS: Attagene CIS-FACTORIAL HepG2 Assay for human Liver X Receptor (LXR), DR4 submotif (AID 2282929). The following applies: HepG2 Attagene DR4 cis-reporter, mRNA transcription; actives raise or lower the signal. Put shortly:
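Readout: reporter transcript fluorescence after RT-PCR and capillary electrophoresis, fitted bidirectionally against DMSO controls. Human HepG2 liver cells carried transiently transfected multiplexed reporter constructs; endogenous transcription factor activity measured 24 h post-dosing.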

The target in test [5] is Aryl hydrocarbon receptor (Homo sapiens) (UniProt P35869). In words: ATG_Ahr_CIS: Attagene CIS-FACTORIAL HepG2 Assay for human Aryl Hydrocarbon Receptor (Ahr) (AID 2282930). Conditions: HepG2 AhR cis-factorial reporter transcription; actives raise or lower the signal. Put shortly:
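HepG2, transient MRTU (cis) transfection, 24 h exposure. RNA → cDNA → PCR → 6-FAM primer extension → HpaI 2 h 37 C → CE. Fit: bidirectional, DMSO baseline.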

Test [6] can be described thus: ATG_AP_2_CIS: Attagene CIS-FACTORIAL HepG2 Assay for human Activator Protein 2 (AP-2) (AID 2282932). The following applies: HepG2 AP-2 cis-reporter, Attagene transcription factor profiling; actives raise or lower the signal. The method, boiled down: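 Endogenous transcription factor activity is reported through transfected multiplex reporter constructs in HepG2, after 24 h of compound exposure. Transcripts were quantified by RT-PCR and capillary electrophoresis of fluorescent fragments. Bidirectional fit against DMSO.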

Test [7] in a line: ATG_BRE_CIS: Attagene CIS-FACTORIAL HepG2 Assay for human Bone Morphogenetic Protein (BMP) Response Element (BRE) (AID 2282933). Conditions: HepG2 BMP response element reporter, Attagene transcription factor profiling; actives raise or lower the signal. The method, boiled down:
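Endogenous transcription factor activity at a BMP response element was monitored in transfected HepG2 cells 24 h after dosing. Fluorescent RT-PCR products were resolved by capillary electrophoresis, and activity was fitted in both directions versus DMSO.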

Test [8] concerns the target Retinoic acid receptor alpha (Homo sapiens) (UniProt P10276). In words: ATG_DR5_RAR_CIS: Attagene CIS-FACTORIAL HepG2 Assay for human Retinoic Acid Receptor Alpha (RARE), DR5 submotif (AID 2282934).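 For AC50: reporter responds to endogenous RAR alpha beta and gamma in HepG2 not RARA alone.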 Conditions: HepG2 Attagene cis-factorial RARE DR5 reporter, mRNA; actives raise or lower the signal. The method, boiled down:
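HepG2, transient cis-reporter transfection, 24 h exposure. mRNA readout: RT-PCR, FAM label, HpaI cut, capillary electrophoresis. DMSO baseline, gain/loss fitting.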

The target in test [9] is Transcription factor E2F1 (Homo sapiens) (UniProt Q01094). In words: ATG_E2F_CIS: Attagene CIS-FACTORIAL HepG2 Assay for human E2F Transcription Factor 1 (AID 2282935). Conditions: HepG2 Attagene cis-reporter, E2F reporter RNA transcripts; actives raise or lower the signal. The method, boiled down:
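Gain or loss of reporter transcript, fitted against DMSO, reflects E2F1-driven transcription. Transiently transfected HepG2 dosed 24 h before RNA isolation. Quantified by fluorescent RT-PCR products separated by capillary electrophoresis.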

The nature of test [10]: ATG_AP_1_CIS: Attagene CIS-FACTORIAL HepG2 Assay for human Activator Protein 1 (AP-1) (AID 2282931). Conditions: HepG2 Attagene cis-factorial AP-1 reporter mRNA; actives raise or lower the signal. Put shortly: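 Reporter transcripts were measured 24 h after dosing by RT-PCR and capillary electrophoresis of fluorescent fragments. Cells: HepG2 carrying transfected cis-regulated reporter constructs reading endogenous factor activity. Gain or loss fitted against DMSO.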

Chain of Aryl hydrocarbon receptor (Homo sapiens) (P35869 whole entry, looked up): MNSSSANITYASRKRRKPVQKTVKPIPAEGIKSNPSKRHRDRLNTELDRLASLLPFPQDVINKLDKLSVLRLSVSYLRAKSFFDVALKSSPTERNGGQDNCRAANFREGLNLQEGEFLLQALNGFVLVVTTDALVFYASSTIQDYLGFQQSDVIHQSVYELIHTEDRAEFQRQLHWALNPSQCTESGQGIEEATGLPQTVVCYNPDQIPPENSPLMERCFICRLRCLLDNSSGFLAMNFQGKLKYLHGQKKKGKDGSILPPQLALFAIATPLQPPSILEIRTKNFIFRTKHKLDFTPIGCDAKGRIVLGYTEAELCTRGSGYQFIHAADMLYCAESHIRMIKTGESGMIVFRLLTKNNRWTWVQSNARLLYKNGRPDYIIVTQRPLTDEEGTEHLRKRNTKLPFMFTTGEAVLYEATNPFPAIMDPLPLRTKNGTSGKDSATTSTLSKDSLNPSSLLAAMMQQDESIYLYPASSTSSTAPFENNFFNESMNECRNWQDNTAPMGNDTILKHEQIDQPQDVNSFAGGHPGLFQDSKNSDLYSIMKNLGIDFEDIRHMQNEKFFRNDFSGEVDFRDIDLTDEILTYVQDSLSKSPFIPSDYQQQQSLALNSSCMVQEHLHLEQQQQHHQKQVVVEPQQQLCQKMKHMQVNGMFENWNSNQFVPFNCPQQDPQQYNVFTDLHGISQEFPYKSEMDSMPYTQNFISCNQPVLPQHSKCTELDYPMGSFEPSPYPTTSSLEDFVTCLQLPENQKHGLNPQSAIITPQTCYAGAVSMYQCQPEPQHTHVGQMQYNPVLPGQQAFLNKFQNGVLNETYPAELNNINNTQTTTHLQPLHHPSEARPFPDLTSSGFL
Chain of Retinoic acid receptor alpha (Homo sapiens) (P10276 whole entry, looked up): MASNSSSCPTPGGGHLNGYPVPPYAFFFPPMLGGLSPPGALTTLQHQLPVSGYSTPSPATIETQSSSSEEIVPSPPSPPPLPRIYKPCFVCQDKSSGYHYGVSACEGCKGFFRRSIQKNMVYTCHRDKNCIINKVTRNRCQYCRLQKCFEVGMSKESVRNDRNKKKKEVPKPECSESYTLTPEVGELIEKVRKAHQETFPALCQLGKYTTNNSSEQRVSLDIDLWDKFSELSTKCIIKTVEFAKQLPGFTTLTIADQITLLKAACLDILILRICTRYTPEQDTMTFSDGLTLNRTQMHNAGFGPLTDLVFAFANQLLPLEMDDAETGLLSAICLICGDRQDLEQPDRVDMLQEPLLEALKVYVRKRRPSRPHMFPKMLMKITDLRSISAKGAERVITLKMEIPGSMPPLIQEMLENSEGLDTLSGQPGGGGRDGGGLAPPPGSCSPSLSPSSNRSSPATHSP
Chain of CCAAT/enhancer-binding protein beta (Homo sapiens) (P17676 whole entry, looked up): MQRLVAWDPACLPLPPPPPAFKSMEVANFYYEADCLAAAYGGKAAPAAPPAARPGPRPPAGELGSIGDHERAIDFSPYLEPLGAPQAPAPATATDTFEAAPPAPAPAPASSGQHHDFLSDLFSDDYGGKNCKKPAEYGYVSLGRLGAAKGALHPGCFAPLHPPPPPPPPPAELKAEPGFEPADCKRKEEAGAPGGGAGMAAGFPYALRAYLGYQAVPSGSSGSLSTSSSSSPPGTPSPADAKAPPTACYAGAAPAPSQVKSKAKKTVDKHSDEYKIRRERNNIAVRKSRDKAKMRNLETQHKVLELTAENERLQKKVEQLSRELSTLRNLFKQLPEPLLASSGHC
Chain of Transcription factor E2F1 (Homo sapiens) (Q01094 whole entry, looked up): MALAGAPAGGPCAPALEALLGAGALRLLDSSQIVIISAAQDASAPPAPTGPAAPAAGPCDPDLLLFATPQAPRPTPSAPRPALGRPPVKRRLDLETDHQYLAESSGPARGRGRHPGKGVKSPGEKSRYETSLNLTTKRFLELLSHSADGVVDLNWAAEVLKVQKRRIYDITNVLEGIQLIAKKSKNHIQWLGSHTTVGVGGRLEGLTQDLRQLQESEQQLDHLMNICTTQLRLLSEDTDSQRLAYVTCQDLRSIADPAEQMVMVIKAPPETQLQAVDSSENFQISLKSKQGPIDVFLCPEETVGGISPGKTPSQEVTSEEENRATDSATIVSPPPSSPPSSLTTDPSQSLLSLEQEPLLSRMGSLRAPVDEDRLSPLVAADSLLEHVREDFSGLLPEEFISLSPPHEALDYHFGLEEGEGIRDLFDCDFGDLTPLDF

As for `CNC(=S)N(C)C`, the compound was called inactive in test [1], in test [2], in [3], in test [4], in test [5] and in test [6]. Besides, the result in test [7], in test [8] and in test [9] was inactive.

For the compound `CCC(=O)Oc1ccc(/C(CC)=C(\CC)c2ccc(OC(=O)CC)cc2)cc1`, the values for the AC50 in [1], in [4] and in test [10] were 25.9 µM (active), 6.03 µM (active) and 11.6 µM (active), respectively. The result in test [2], in test [3], in test [6], in test [7], in test [8] and in [9] was inactive.

Turning to `CC1OC1C1CCC2(C)OC2C1` (stereo unspecified), the compound was classed as inactive in [1], in test [2], in test [3], in test [4], in test [5] and in test [10]. The compound was classed as inactive in test [7], in test [8] and in test [9].

As for `CCCCCCC1(C)CCC(=O)O1` (stereo unspecified), the result in test [1], in [2], in test [3], in test [4], in test [10] and in test [7] was inactive. For the same compound, the call in test [8] and in [9] was inactive. Besides, the AC50 in test [5] was 44.4 µM (active).

On to `CCc1c(C(=O)O)c(=O)cnn1-c1ccc(Cl)cc1`, for which the call in test [1], in test [2], in [3], in [4], in test [5] and in test [6] was inactive. In addition, the outcome in [7], in test [8] and in test [9] was inactive.

Consider `CC(C)C1=CC2=CC[C@@H]3[C@](C)(CCC[C@@]3(C)C(=O)O)[C@H]2CC1`, for which the result in test [1], in test [2], in test [6], in test [7], in test [8] and in test [9] was inactive. In addition, the concentration at half-maximal activity (AC50) in test [3] was 135 µM (active); in test [4], 3.7 µM (active); in [10] it was 149 µM (active).

Consider `COC(F)(F)C(F)(C(F)(F)F)C(F)(F)F`, for which the call in test [1], in [2], in test [3], in test [4], in [5] and in test [8] was inactive. Further, the outcome in test [9] was inactive.

Regarding `O=Nc1ccc(O)cc1`, the call in test [1], in test [2], in test [3], in test [4], in test [10] and in test [6] was inactive. Also, the outcome in [7] and in [8] was inactive.

For the compound `CC(=O)Nc1nnc(S(N)(=O)=O)s1`, the call in test [1], in test [2], in [3], in test [4], in test [10] and in test [6] was inactive. Further, the outcome in test [7], in [8] and in test [9] was inactive.

With `CCOC(=O)NNc1nncc2ccccc12`, the compound was classed as inactive in [1], in [2], in [3], in [4], in [5] and in test [7]. Besides, the compound was classed as inactive in test [8] and in test [9].

In the case of `O=c1c2ccccc2nnn1CCl`, the compound was classed as inactive in test [1], in test [2], in test [3], in test [4], in [10] and in test [6]. Also, the call in test [7], in test [8] and in test [9] was inactive.

On to `CCOC(=O)c1ccccc1C(=C1C=C(Br)C(=O)C(Br)=C1)c1cc(Br)c(O)c(Br)c1`, for which the half-maximal activity concentration (AC50) was 25.4 µM (active) in [1]; 18.8 µM (active) in [2]; 53.7 µM (active) in test [3]; 21.5 µM (active) in test [4]; 26.2 µM (active) in [5]; 49.9 µM (active) in [6]. In addition, the values for the AC50 in test [7] and in [8] were 109 µM (active) and 21.3 µM (active), respectively. In addition, the result in [9] was inactive.

As to `O=C(/C=C/C=C/c1ccc2c(c1)OCO2)N1CCCCC1`, the result in test [1], in test [2], in test [3], in [5], in test [6] and in [8] was inactive. The compound was called inactive in [9]. Moreover, the AC50 in test [4] is 72.6 µM (active); in test [7] it was 176 µM (active).

As for `CC(C)(C)c1n[nH]c(=O)n(N)c1=O`, the outcome in [1], in test [2], in test [3], in test [4], in test [5] and in test [10] was inactive. Moreover, the compound was called inactive in test [8] and in test [9].

Turning to `C=CC(=O)NC(C)(C)CS(=O)(=O)O`, the result in [1], in test [2], in [3], in [4], in [5] and in [6] was inactive. For the same compound, the result in [8] and in test [9] was inactive. The half-maximal activity concentration (AC50) in [7] was 15.8 µM (active).

As to `CC1(C)O[C@@H]2C[C@H]3[C@@H]4C[C@H](F)C5=CC(=O)C=C[C@]5(C)[C@@]4(F)[C@@H](O)C[C@]3(C)[C@]2(C(=O)CO)O1`, the compound was called inactive in [1], in test [2], in test [3], in test [4], in test [5] and in [6]. The outcome in [7], in test [8] and in test [9] was inactive.

Take `Cc1cc(C)c(C)c(O)c1`: the outcome in test [1], in test [2], in test [3], in [4], in [5] and in test [7] was inactive. In addition, the compound was classed as inactive in test [8] and in [9].

On to `O=C(Cl)c1cc(C(=O)Cl)cc(C(=O)Cl)c1`, for which the outcome in [1], in test [2], in test [3], in test [4], in test [6] and in test [8] was inactive. The call in [9] was inactive. Moreover, the half-maximal activity concentration (AC50) in test [5] was 77.5 µM (active); in test [7] it was 125 µM (active).
